# Laboratory results reported in the supplement of paper PMC11001985.
# Unmarked numbers belong to inactive results.
# Compound: C#CCNC(=O)CCSSCCC(=O)NCCc1ccc(C=O)c(C=O)c1
# Assay: lysine labeling ratio R10:1 (500 µM / 50 µM probe), SILAC-ABPP in living cells; higher = lower intrinsic lysine reactivity toward the probe, active = 2 or less
# Conditions: HeLa; probe concentrations 500 vs 50 µM
# Outline: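 With forward and reverse label swaps, light and heavy SILAC HeLa cells, alive and in PBS at room temperature, were exposed to either 500 µM or 50 µM of an alkyne-tagged lysine probe bearing a disulfide link. After mixing, lysates were clicked to biotin-azide, cut with trypsin, pulled down on neutravidin, freed with DTT, alkylated and analysed on a TIMS-TOF Pro by LC-MS/MS. The per-lysine value R is the median over forward and reverse replicates of the filtered median high-probe/low-probe MS1 peptide ratio. It is capped at 20.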
# Sequence of UniProt P21333 (P21333 whole entry): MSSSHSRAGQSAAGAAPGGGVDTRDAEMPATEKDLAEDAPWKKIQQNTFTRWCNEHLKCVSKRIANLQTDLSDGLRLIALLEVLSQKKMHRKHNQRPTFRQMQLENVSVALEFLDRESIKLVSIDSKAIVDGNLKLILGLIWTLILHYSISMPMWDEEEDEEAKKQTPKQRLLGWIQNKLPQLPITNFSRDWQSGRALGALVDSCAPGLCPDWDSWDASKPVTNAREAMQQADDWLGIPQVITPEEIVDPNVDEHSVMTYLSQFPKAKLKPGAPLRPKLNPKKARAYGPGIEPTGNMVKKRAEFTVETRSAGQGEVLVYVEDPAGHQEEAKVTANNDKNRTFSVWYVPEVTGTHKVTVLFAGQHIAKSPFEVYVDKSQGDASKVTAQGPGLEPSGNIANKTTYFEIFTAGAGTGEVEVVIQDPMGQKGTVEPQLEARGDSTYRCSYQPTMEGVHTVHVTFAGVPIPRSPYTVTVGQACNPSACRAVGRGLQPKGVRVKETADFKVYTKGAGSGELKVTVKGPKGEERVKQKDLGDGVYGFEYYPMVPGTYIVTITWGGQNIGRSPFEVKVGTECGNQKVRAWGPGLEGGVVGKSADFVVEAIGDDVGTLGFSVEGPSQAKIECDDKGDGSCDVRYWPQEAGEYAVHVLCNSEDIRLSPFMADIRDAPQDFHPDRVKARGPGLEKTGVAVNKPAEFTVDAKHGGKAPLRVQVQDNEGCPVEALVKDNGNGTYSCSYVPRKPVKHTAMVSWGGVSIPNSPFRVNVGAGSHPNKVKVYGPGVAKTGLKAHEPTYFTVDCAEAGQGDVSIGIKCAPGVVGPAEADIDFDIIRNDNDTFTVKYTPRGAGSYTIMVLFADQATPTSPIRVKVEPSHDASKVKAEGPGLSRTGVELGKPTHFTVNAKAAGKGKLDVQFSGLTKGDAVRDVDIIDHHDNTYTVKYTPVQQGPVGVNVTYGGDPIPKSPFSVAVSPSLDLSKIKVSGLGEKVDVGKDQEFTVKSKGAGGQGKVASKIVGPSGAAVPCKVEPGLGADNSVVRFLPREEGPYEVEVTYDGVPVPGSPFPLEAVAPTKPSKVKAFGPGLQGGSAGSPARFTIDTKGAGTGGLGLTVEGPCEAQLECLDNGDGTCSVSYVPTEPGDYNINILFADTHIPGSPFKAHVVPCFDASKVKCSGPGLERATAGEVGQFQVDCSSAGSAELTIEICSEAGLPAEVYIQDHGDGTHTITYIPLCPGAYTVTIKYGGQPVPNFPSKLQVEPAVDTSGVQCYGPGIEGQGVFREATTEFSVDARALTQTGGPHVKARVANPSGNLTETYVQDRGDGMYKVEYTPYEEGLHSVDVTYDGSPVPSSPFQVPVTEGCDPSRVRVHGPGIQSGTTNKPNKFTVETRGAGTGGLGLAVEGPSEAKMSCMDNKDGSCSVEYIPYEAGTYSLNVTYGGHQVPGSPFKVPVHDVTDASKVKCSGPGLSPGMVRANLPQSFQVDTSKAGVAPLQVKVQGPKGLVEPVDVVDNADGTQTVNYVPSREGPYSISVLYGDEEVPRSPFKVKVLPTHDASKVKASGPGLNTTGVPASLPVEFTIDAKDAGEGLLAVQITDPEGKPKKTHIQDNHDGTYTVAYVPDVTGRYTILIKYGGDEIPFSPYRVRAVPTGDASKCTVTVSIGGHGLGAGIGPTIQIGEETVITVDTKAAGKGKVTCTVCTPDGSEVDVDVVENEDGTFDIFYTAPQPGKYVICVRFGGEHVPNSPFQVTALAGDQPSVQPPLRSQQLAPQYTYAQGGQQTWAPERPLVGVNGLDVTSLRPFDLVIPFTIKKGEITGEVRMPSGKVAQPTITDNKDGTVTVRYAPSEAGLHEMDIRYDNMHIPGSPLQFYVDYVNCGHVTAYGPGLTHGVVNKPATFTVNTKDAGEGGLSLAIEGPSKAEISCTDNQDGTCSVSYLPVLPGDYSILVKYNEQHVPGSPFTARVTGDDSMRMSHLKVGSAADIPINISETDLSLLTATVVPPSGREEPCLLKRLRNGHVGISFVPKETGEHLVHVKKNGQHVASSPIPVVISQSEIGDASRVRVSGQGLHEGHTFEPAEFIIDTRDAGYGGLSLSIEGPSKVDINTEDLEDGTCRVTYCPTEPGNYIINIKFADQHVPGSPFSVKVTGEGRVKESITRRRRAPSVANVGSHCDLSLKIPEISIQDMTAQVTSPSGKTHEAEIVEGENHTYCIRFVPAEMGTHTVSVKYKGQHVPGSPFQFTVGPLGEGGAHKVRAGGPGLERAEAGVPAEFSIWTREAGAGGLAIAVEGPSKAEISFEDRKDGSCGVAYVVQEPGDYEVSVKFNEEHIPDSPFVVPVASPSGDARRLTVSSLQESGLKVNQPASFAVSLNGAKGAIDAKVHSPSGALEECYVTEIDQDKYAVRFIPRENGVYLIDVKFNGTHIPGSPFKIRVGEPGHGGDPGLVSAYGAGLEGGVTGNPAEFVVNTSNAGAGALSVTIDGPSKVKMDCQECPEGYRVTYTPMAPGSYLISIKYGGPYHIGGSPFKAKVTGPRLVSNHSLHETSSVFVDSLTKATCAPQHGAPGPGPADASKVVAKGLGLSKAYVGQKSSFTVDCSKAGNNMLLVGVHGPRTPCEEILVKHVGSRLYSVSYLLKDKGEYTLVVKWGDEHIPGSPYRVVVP
# Sequence of UniProt P38159 (P38159 whole entry): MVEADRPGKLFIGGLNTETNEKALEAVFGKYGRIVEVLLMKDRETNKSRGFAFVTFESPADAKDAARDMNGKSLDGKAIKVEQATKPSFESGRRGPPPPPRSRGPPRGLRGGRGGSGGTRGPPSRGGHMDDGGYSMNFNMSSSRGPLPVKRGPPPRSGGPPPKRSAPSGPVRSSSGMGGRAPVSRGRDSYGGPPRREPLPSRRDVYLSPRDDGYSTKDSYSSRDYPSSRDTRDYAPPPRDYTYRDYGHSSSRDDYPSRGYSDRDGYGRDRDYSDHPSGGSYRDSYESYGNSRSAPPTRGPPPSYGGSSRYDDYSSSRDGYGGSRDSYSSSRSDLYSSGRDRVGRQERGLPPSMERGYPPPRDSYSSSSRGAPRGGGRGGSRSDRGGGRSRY
# Sequence of UniProt P17301 (P17301 whole entry): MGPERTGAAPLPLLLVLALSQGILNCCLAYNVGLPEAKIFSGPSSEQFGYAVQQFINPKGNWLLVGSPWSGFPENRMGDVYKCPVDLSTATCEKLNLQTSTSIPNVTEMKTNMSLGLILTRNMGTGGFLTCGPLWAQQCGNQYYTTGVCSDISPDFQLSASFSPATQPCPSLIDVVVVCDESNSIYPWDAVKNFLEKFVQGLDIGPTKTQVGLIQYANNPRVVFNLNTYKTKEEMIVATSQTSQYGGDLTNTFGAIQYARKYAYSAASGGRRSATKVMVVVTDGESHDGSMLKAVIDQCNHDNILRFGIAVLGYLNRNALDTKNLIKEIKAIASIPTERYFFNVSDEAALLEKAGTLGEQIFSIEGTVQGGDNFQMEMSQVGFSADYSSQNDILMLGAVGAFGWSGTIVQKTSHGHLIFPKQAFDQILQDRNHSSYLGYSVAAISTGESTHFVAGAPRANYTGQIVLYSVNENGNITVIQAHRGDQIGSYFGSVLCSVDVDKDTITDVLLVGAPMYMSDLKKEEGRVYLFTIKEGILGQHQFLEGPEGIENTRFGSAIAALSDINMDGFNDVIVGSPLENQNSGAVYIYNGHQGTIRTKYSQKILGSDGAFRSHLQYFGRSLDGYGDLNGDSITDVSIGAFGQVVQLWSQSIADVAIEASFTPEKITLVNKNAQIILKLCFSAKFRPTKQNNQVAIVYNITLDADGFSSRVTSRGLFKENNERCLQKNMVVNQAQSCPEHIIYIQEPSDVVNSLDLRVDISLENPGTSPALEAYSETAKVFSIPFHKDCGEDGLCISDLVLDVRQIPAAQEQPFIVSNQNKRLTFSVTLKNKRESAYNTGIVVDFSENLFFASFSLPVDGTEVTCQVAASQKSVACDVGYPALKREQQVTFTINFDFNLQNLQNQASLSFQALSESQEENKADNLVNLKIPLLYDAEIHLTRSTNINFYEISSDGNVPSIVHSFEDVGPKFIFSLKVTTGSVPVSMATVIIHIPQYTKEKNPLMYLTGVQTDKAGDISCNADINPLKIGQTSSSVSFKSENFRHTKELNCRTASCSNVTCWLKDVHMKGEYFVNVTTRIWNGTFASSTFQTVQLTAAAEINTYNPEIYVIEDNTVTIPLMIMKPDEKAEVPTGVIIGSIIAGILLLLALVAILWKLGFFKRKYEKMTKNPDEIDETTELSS
# Sequence of UniProt P60981 (P60981 whole entry): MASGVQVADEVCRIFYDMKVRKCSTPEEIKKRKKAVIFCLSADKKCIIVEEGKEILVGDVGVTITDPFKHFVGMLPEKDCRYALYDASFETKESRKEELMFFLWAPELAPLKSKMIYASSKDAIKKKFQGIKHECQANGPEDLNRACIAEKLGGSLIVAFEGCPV
# Sequence of UniProt P07355 (P07355 whole entry): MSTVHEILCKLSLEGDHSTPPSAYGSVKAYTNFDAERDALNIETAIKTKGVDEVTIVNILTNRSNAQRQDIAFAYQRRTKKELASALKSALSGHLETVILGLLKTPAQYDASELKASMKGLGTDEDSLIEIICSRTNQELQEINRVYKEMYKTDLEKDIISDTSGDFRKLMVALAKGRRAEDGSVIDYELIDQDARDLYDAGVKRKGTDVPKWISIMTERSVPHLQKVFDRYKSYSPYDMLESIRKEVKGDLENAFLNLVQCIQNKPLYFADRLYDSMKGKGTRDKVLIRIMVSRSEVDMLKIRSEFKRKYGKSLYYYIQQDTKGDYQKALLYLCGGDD
# Sequence of UniProt P25445 (P25445 whole entry): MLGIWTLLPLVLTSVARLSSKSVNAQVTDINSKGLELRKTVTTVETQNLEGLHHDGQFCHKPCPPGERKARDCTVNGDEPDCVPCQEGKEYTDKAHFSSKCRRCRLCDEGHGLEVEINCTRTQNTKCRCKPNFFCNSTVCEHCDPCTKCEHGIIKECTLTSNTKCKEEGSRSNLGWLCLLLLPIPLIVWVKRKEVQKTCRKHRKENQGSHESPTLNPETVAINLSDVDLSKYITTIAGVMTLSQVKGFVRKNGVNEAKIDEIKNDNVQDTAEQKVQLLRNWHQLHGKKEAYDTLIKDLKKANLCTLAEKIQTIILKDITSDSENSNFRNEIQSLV
row,Target,lysine labeling ratio R10:1
1,ARHGAP17 (lysine site: K9) (UniProt Q68EM7),1.92 (active)
2,SERBP1 (lysine site: K72) (UniProt Q8NC51),1.17 (active)
3,DSTN (lysine site: K19) (UniProt P60981),1.87 (active)
4,Q95604 (lysine site: K210) (UniProt P10321),6.33
5,SUB1 (lysine site: K68) (UniProt P53999),8.07
6,CFL1 (lysine site: K144) (UniProt P23528),3.15
7,EPHA2 (lysine site: K162) (UniProt P29317),5.99
8,NOTCH1 (lysine site: K1607) (UniProt P46531),6.4
9,NCL (lysine site: K449) (UniProt P19338),0.805 (active)
10,CCT6A (lysine site: K251) (UniProt P40227),1.04 (active)
11,UniProt Q9UHN6 (lysine site: K856),0.771 (active)
12,G6PD (lysine site: K171) (UniProt P11413),6.51
13,ATP1B1 (lysine site: K216) (UniProt P05026),4.23
14,UniProt Q15149 (lysine site: K1996),3.69
15,SPTAN1 (lysine site: K1023) (UniProt Q13813),9.87
16,RBMX (lysine site: K217) (UniProt P38159),8.01
17,LMO7 (lysine site: K1264) (UniProt Q8WWI1),4.64
18,UniProt P21589 (lysine site: K471),1.6 (active)
19,PA2G4 (lysine site: K287) (UniProt Q9UQ80),0.997 (active)
20,FLNA (lysine site: K2387) (UniProt P21333),11.9
21,TMEM132A (lysine site: K820) (UniProt Q24JP5),2.33
22,AGRN (lysine site: K383) (UniProt O00468),12.9
23,UniProt P08727 (lysine site: K216),7.74

row,Target,lysine labeling ratio R10:1
1,UniProt O95980 (lysine site: K684),1.24 (active)
2,CELSR2 (lysine site: K2183) (UniProt Q9HCU4),4.05
3,IGF2R (lysine site: K303) (UniProt P11717),2.37
4,DSG2 (lysine site: K254) (UniProt Q14126),8.19
5,PTPRF (lysine site: K612) (UniProt P10586),4.74
6,UniProt P23352 (lysine site: K279),3.78
7,ANXA2 (lysine site: K279) (UniProt P07355),5.78
8,PTPRS (lysine site: K144) (UniProt Q13332),1.57 (active)
9,UniProt Q16363 (lysine site: K717),0.58 (active)
10,KIAA1549 (lysine site: K1262) (UniProt Q9HCM3),0.805 (active)
11,UniProt Q9NYQ7 (lysine site: K548),1.02 (active)
12,PDIA3 (lysine site: K433) (UniProt P30101),2.21
13,RBMX (lysine site: K150) (UniProt P38159),16.9
14,UniProt P62273 (lysine site: K13),1.45 (active)
15,ITGA2 (lysine site: K718) (UniProt P17301),2.51
16,ITGA2 (lysine site: K603) (UniProt P17301),1.54 (active)
17,FAS (lysine site: K100) (UniProt P25445),1.44 (active)
18,ECE1 (lysine site: K197) (UniProt P42892),2.89
19,L1CAM (lysine site: K222) (UniProt P32004),9.33
20,GSN (lysine site: K193) (UniProt P06396),2.07
21,SEMA3C (lysine site: K495) (UniProt Q99985),2.53
22,ROBO1 (lysine site: K316) (UniProt Q9Y6N7),6.23
23,FLNA (lysine site: K2607) (UniProt P21333),6.14
